{
  "source": "ChEMBL document CHEMBL3988442",
  "about": "“University of Dundee, Small-Polar-MMV Screening Library” (2021)",
  "data": [
    {"biological_target": "T1, Aspartate--tRNA(Asp/Asn) ligase (Mycobacterium tuberculosis (strain ATCC 25618 / H37Rv)) (UniProt P9WFW3)", "T1 sequence (whole entry)": "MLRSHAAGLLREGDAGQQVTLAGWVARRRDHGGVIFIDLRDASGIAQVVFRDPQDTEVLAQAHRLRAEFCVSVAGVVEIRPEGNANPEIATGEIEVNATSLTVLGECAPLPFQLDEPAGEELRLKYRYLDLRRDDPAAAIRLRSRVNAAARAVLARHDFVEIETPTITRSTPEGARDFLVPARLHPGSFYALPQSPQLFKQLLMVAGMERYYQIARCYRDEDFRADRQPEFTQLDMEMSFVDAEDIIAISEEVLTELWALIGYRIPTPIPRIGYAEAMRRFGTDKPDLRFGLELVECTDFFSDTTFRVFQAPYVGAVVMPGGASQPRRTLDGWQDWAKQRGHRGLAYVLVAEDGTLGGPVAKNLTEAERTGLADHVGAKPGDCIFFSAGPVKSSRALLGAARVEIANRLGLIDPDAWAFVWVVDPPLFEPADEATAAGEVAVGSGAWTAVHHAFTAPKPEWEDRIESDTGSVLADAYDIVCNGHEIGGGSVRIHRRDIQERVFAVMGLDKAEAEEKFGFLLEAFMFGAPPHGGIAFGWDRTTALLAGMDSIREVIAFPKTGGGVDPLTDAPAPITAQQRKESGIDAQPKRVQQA", "test": "Assay for Asp RNA synthetase-1 from Mycobacterium tuberculosis", "assay_type": "functional", "design": "scale not given: direction of the effect not stated beside the values", "conditions": "30 µM", "units": {"Percent Effect": "%"}, "values": [
      {"molecule": "Cc1ccc(NC2CCN(C(=O)CC3CCCO3)CC2)nn1", "note": "(stereo not given)", "Percent Effect": -2.07},
      {"molecule": "Cc1cnn(CC2CCCN2C(=O)CCc2c(C)noc2Cl)c1", "note": "(stereo not given)", "Percent Effect": 2.73},
      {"molecule": "N#Cc1ccccc1OCCN1CCCC1Cn1cccn1", "note": "(stereo not given)", "Percent Effect": -0.558},
      {"molecule": "Cc1cnn(CC2CN(CC(=O)Nc3nnc(C)s3)CCO2)c1", "note": "(stereo not given)", "Percent Effect": -4.68},
      {"molecule": "COc1ccccc1C(=O)NC(CC(=O)O)c1cccs1", "note": "(stereo not given)", "Percent Effect": 5.75},
      {"molecule": "COc1ccc(C2=CCN(C(=O)CN(C)CC(C)C#N)CC2)cc1", "note": "(stereo not given)", "Percent Effect": -3.34},
      {"molecule": "CCn1cc(NC(=O)NCC(O)CN2CCc3ccccc3C2)cn1", "note": "(stereo not given)", "Percent Effect": 6.51},
      {"molecule": "CCN(CC)CCNc1ncc(-c2cc(C)no2)c(-c2ccoc2C)n1", "Percent Effect": 2.28},
      {"molecule": "CCN(CC)CCNC(=O)c1cc(C(C)C)nc(N2CCCC2)n1", "Percent Effect": 2.18},
      {"molecule": "Cc1cccc(OCCNC(=O)CN2CCCC2Cn2cccn2)c1", "note": "(stereo not given)", "Percent Effect": -1.71},
      {"molecule": "COCCNC(=O)Nc1ccc(-n2cncn2)c(F)c1", "Percent Effect": -2.66},
      {"molecule": "Cc1cc(C)n(CC2CCCN2CCc2ccncc2)n1", "note": "(stereo not given)", "Percent Effect": -1.26},
      {"molecule": "CC(C)c1noc(CCCC(=O)N2CCN(Cc3ccncc3)CC2)n1", "Percent Effect": 3.6},
      {"molecule": "Cc1nc(C)n(C2CCCN(C(=O)c3csnn3)C2)n1", "note": "(stereo not given)", "Percent Effect": 9.97},
      {"molecule": "Cc1cn2nc(N3CCCN(Cc4noc(C)n4)CC3)sc2n1", "Percent Effect": -1.65},
      {"molecule": "Cc1ccc2cc(C3(O)CCN(C(=O)CN4CCCC4)CC3)ccc2n1", "Percent Effect": 1.48},
      {"molecule": "Cc1ccc(-c2nc(CNCCn3cccn3)cs2)o1", "Percent Effect": -0.233},
      {"molecule": "Cc1nnc(C(C)N2CCN(Cc3ccc(C#N)cc3)CC2)o1", "note": "(stereo not given)", "Percent Effect": -2.07},
      {"molecule": "CC(C)c1cc2c(O)nc(CSCC(=O)O)nc2s1", "Percent Effect": -0.29},
      {"molecule": "CC(NCc1ccc(F)cc1)c1ccc(OCC(=O)NC2CC2)cc1", "note": "(stereo not given)", "Percent Effect": 0.888},
      {"molecule": "N#Cc1ccccc1C(=O)N1CCC2(CC(=O)NC2=O)C1", "note": "(stereo not given)", "Percent Effect": -0.613},
      {"molecule": "COc1cc(CNC(=O)c2c(C)noc2C(C)C)ccn1", "Percent Effect": -1.27},
      {"molecule": "Nc1cc(CCC2CN(Cc3ccc(C(=O)O)cc3)CCO2)ccn1", "note": "(stereo not given)", "Percent Effect": 2.72},
      {"molecule": "c1nc(COCC2CC2)c2n1CCCN(CC1CC1)C2", "Percent Effect": -0.611},
      {"molecule": "CNC(=O)[C@@]12CCC3(CCN(S(C)(=O)=O)CC3)[C@@H]1CN(S(C)(=O)=O)C2", "Percent Effect": 0.0987},
      {"molecule": "Cc1ccc(OCC(=O)NCC(C)C)nc1", "Percent Effect": -3.37},
      {"molecule": "Cc1cc2c(=O)n3c(nc2s1)CCN(Cc1cnn(C)c1C)CC3", "Percent Effect": -4.72},
      {"molecule": "CCOc1ccccc1CSc1nnc(CC2CCS(=O)(=O)C2)n1C", "note": "(stereo not given)", "Percent Effect": 4.33},
      {"molecule": "COCc1noc(C2(c3ccc(Br)cc3)CCOCC2)n1", "Percent Effect": 0.524},
      {"molecule": "COc1ccc(C2CCCCCN2S(=O)(=O)N(C)C)cc1", "note": "(stereo not given)", "Percent Effect": -8.89},
      {"molecule": "Cc1ncc(-c2ccnc(N3CCN(C)CC3)n2)c(-c2cccnc2)n1", "Percent Effect": 4.45},
      {"molecule": "O=C(c1cccc2c1OCO2)N1CCCC1Cn1cccn1", "note": "(stereo not given)", "Percent Effect": 3.69},
      {"molecule": "Cc1ccc(CN(C)C(=O)CN2CCOC(Cn3cncn3)C2)o1", "note": "(stereo not given)", "Percent Effect": 2.6},
      {"molecule": "CCCN(C)C(=O)c1ccc2c(c1)[nH]c(=O)n2CCOCC", "Percent Effect": -2.29},
      {"molecule": "c1cnn(CC2CN(Cc3ccc(-n4ccnc4)cc3)CCO2)c1", "note": "(stereo not given)", "Percent Effect": -1.11},
      {"molecule": "Cc1ccc(-c2noc(CN3CCOC(Cn4cncn4)C3)n2)cc1", "note": "(stereo not given)", "Percent Effect": 3.79},
      {"molecule": "CNS(=O)(=O)c1ccc(C(=O)N2CCCC2Cc2ccccc2)o1", "note": "(stereo not given)", "Percent Effect": -3.06},
      {"molecule": "CCCNC(=O)CN1CCN(Cc2csc(C(C)(C)C)n2)CC1", "Percent Effect": -3.03},
      {"molecule": "CCN1CCC(NC(=O)CN2CCc3c(ncn3C)C2)CC1", "Percent Effect": -4.88},
      {"molecule": "COc1cc2nc(C)n(CC(=O)NCCCN(C)C)c(=O)c2cc1OC", "Percent Effect": -0.232}
    ]},
    {"biological_target": "Shiga toxin 2 (Escherichia coli O157:H7) (UniProt P09385+P09386)", "test": "E. coli 0.157:H7 Shiga Toxin SOP - stx2 screening assay", "assay_type": "functional", "design": "scale not given: direction of the effect not stated beside the values", "conditions": "30 µM", "units": {"Percent Effect": "%"}, "values": [
      {"molecule": "Cc1ccc(NC2CCN(C(=O)CC3CCCO3)CC2)nn1", "note": "(stereo not given)", "Percent Effect": 4.7},
      {"molecule": "Cc1cnn(CC2CCCN2C(=O)CCc2c(C)noc2Cl)c1", "note": "(stereo not given)", "Percent Effect": -4.86},
      {"molecule": "N#Cc1ccccc1OCCN1CCCC1Cn1cccn1", "note": "(stereo not given)", "Percent Effect": 2.91},
      {"molecule": "Cc1cnn(CC2CN(CC(=O)Nc3nnc(C)s3)CCO2)c1", "note": "(stereo not given)", "Percent Effect": 7.65},
      {"molecule": "COc1ccccc1C(=O)NC(CC(=O)O)c1cccs1", "note": "(stereo not given)", "Percent Effect": -32.6},
      {"molecule": "COc1ccc(C2=CCN(C(=O)CN(C)CC(C)C#N)CC2)cc1", "note": "(stereo not given)", "Percent Effect": -65.5},
      {"molecule": "CCn1cc(NC(=O)NCC(O)CN2CCc3ccccc3C2)cn1", "note": "(stereo not given)", "Percent Effect": -38.6},
      {"molecule": "CCN(CC)CCNc1ncc(-c2cc(C)no2)c(-c2ccoc2C)n1", "Percent Effect": 7.04},
      {"molecule": "CCN(CC)CCNC(=O)c1cc(C(C)C)nc(N2CCCC2)n1", "Percent Effect": -34},
      {"molecule": "Cc1cccc(OCCNC(=O)CN2CCCC2Cn2cccn2)c1", "note": "(stereo not given)", "Percent Effect": -0.164},
      {"molecule": "COCCNC(=O)Nc1ccc(-n2cncn2)c(F)c1", "Percent Effect": 12.3},
      {"molecule": "Cc1cc(C)n(CC2CCCN2CCc2ccncc2)n1", "note": "(stereo not given)", "Percent Effect": -7.41},
      {"molecule": "CC(C)c1noc(CCCC(=O)N2CCN(Cc3ccncc3)CC2)n1", "Percent Effect": -20.6},
      {"molecule": "Cc1nc(C)n(C2CCCN(C(=O)c3csnn3)C2)n1", "note": "(stereo not given)", "Percent Effect": 18.7},
      {"molecule": "Cc1cn2nc(N3CCCN(Cc4noc(C)n4)CC3)sc2n1", "Percent Effect": 0.184},
      {"molecule": "Cc1ccc2cc(C3(O)CCN(C(=O)CN4CCCC4)CC3)ccc2n1", "Percent Effect": -47.1},
      {"molecule": "Cc1ccc(-c2nc(CNCCn3cccn3)cs2)o1", "Percent Effect": 13},
      {"molecule": "Cc1nnc(C(C)N2CCN(Cc3ccc(C#N)cc3)CC2)o1", "note": "(stereo not given)", "Percent Effect": 20},
      {"molecule": "CC(C)c1cc2c(O)nc(CSCC(=O)O)nc2s1", "Percent Effect": -12.1},
      {"molecule": "CC(NCc1ccc(F)cc1)c1ccc(OCC(=O)NC2CC2)cc1", "note": "(stereo not given)", "Percent Effect": -19.1},
      {"molecule": "N#Cc1ccccc1C(=O)N1CCC2(CC(=O)NC2=O)C1", "note": "(stereo not given)", "Percent Effect": -0.393},
      {"molecule": "COc1cc(CNC(=O)c2c(C)noc2C(C)C)ccn1", "Percent Effect": -44},
      {"molecule": "Nc1cc(CCC2CN(Cc3ccc(C(=O)O)cc3)CCO2)ccn1", "note": "(stereo not given)", "Percent Effect": 55.2},
      {"molecule": "c1nc(COCC2CC2)c2n1CCCN(CC1CC1)C2", "Percent Effect": -11.2},
      {"molecule": "CNC(=O)[C@@]12CCC3(CCN(S(C)(=O)=O)CC3)[C@@H]1CN(S(C)(=O)=O)C2", "Percent Effect": -5.23},
      {"molecule": "Cc1ccc(OCC(=O)NCC(C)C)nc1", "Percent Effect": -28.9},
      {"molecule": "Cc1cc2c(=O)n3c(nc2s1)CCN(Cc1cnn(C)c1C)CC3", "Percent Effect": 8.81},
      {"molecule": "CCOc1ccccc1CSc1nnc(CC2CCS(=O)(=O)C2)n1C", "note": "(stereo not given)", "Percent Effect": 4.92},
      {"molecule": "COCc1noc(C2(c3ccc(Br)cc3)CCOCC2)n1", "Percent Effect": -0.633},
      {"molecule": "COc1ccc(C2CCCCCN2S(=O)(=O)N(C)C)cc1", "note": "(stereo not given)", "Percent Effect": -9.69},
      {"molecule": "Cc1ncc(-c2ccnc(N3CCN(C)CC3)n2)c(-c2cccnc2)n1", "Percent Effect": -20.4},
      {"molecule": "O=C(c1cccc2c1OCO2)N1CCCC1Cn1cccn1", "note": "(stereo not given)", "Percent Effect": 29.5},
      {"molecule": "Cc1ccc(CN(C)C(=O)CN2CCOC(Cn3cncn3)C2)o1", "note": "(stereo not given)", "Percent Effect": -9.96},
      {"molecule": "CCCN(C)C(=O)c1ccc2c(c1)[nH]c(=O)n2CCOCC", "Percent Effect": -18.9},
      {"molecule": "c1cnn(CC2CN(Cc3ccc(-n4ccnc4)cc3)CCO2)c1", "note": "(stereo not given)", "Percent Effect": -7.92},
      {"molecule": "Cc1ccc(-c2noc(CN3CCOC(Cn4cncn4)C3)n2)cc1", "note": "(stereo not given)", "Percent Effect": 5.98},
      {"molecule": "CNS(=O)(=O)c1ccc(C(=O)N2CCCC2Cc2ccccc2)o1", "note": "(stereo not given)", "Percent Effect": 18.2},
      {"molecule": "CCCNC(=O)CN1CCN(Cc2csc(C(C)(C)C)n2)CC1", "Percent Effect": 11.1},
      {"molecule": "CCN1CCC(NC(=O)CN2CCc3c(ncn3C)C2)CC1", "Percent Effect": 19.9},
      {"molecule": "COc1cc2nc(C)n(CC(=O)NCCCN(C)C)c(=O)c2cc1OC", "Percent Effect": -51.4}
    ]}
  ]
}
